# In the OligoGym collection:
# Target: COL20A1
# Assay: pooled miR-30 sensor sort-seq; sequence = guide strand
# Conditions: shRNA
# Also: reference of the scale not given here.
row,Sequence,sensor-assay potency score (higher = more potent)
1,TTGGTGTGAAGGCAACTTGGGG,-0.796
2,TAGACAAGCACGCCAGACGGGG,-1.06
3,TCTTCCTGAGCTTTTCTCCTGG,-0.053

# Target: COL23A1
# Assay: as above
# Conditions: shRNA
row,Sequence,sensor-assay potency score (higher = more potent)
1,TAGTCGATCACCACTGTGTCTC,-0.624
2,TTGCTTTGCCTGCACAGCCCAC,-1.59
3,TTCGCTAGTCCGTCCAACTTCT,-0.113
4,TAGAGCTAGACCCTCGTGGGGG,-0.316
5,TTTGCCTGCACAGCCCACCTAG,-1.12
6,TCTACCTTCATCTCCTTCCTGG,0.0937
7,TTGAGGGCATCCAAGATCCTGC,-1.13
8,TAGTCCGTCCAACTTCTCCCGC,-1.02
9,TTCTCTCCACGCTCGCTCCGAT,-1.13
10,TCATAGTCGATCACCACTGTGT,0.319
11,TTGTCCTTGGTCTCCCCGGGGG,-1.12
12,TTGCTGGGAACACTTGCTGGAG,-1.43
